About 2,800 (7.6%) of roughly 37,000 compounds were called active. Roughly 1% stayed inconclusive and do not appear here. Rule as the data show it: active = inhibition above about 80%; inconclusive = no clear call, values can overlap the other calls; inactive = below that. Many of the other results were omitted from the sample, so actives are more common in it than they were.

A short description of this experiment: NOMO-1 AML cell viability reduction, primary screen, STK33 inhibitor project, CellTiter-Glo luminescence (AID 2330). The settings on record: NOMO-1 AML viability, 72 h, active compounds read high, concentration not given here.
On to `CC[C@H]1CN2CCc3cc(OC)c(OC)cc3[C@@H]2C[C@@H]1C[C@H]1NCCc2cc(OC)c(OC)cc21`, for which the inhibition (as a rule, the relative decrease from the control value, in per cent) is 144% (active).
Under `Cc1noc(C)c1S(=O)(=O)Nc1ccc2c(c1)CC(=O)N([C@H](C)CO)C[C@@H](C)[C@@H](CN(C)Cc1ccc(C(=O)O)cc1)O2` stands -16.8% (inactive).
Turning to `C[C@@H]1CN([C@@H](C)CO)C(=O)c2cccc(NS(=O)(=O)c3ccccc3)c2O[C@@H]1CN(C)S(=O)(=O)c1ccc(F)cc1`, the inhibition was 65% (inactive).
Under `C[C@H]1CN([C@@H](C)CO)C(=O)c2cc(NC(=O)C3CC3)ccc2O[C@@H]1CN(C)Cc1ccc(Oc2ccccc2)cc1` stands 16.2% (inactive); under `COc1ccc(NC(=O)N(C)C[C@@H]2Oc3c(NS(=O)(=O)c4ccc(OC)cc4)cccc3C(=O)N([C@H](C)CO)C[C@@H]2C)cc1`, 14.6% (inactive).
As for `Cc1ccc(S(=O)(=O)Nc2ccc3c(c2)C(=O)N([C@H](C)CO)C[C@H](C)[C@H](CN(C)Cc2ccc(C(=O)Nc4ccccc4N)cc2)OCCCC[C@@H](C)O3)cc1`, the inhibition is 127% (active).
In the case of `O=C(O)CCSc1nnc2c(n1)[nH]c1ccccc12`, the inhibition is 16.8% (inactive).
Consider `C[C@H](CO)N1C[C@H](C)[C@H](CN(C)Cc2ccc(-c3ccccc3)cc2)Oc2ccc(NC(=O)Nc3ccc(F)cc3)cc2CC1=O`, for which the inhibition was 110% (active).
Under `COC(=O)c1ccc(NC(=O)CSc2nc(-c3ccccc3)cc(=O)[nH]2)cc1` stands 0.0616% (inactive); under `Cc1noc(C)c1NC(=O)Nc1ccc2c(c1)C(=O)N([C@H](C)CO)C[C@@H](C)[C@@H](CN(C)Cc1ccccc1)O2`, -0.997% (inactive).
As for `C[C@H]1CN([C@@H](C)CO)C(=O)Cc2cc(NC(=O)Nc3ccc(C(F)(F)F)cc3)ccc2O[C@@H]1CN(C)S(=O)(=O)c1ccc(Cl)cc1`, the inhibition is 105% (active).
Under `C[C@H](CO)N1C[C@H](C)[C@H](CN(C)S(C)(=O)=O)Oc2c(NC(=O)c3ccc(-c4nccs4)cc3)cccc2C1=O` stands 1.84% (inactive); under `C[C@@H]1CN([C@H](C)CO)C(=O)Cc2cc(NC(=O)Cc3ccccc3)ccc2O[C@H]1CN(C)Cc1ccc(Oc2ccccc2)cc1`, 13.7% (inactive).
Under `COc1cc(-c2coc3cc(O[C@@H]4O[C@H](CO)[C@@H](O)[C@H](O)[C@H]4O)c(OC)c(O)c3c2=O)cc(O)c1OC` stands -24% (inactive); under `CN(C)c1nc(SCCO)nc(N(C)C)n1`, 33.8% (inactive).
Consider `CC(C)(C)c1nc(=S)[nH][nH]1`, for which the inhibition is 17.3% (inactive).
Take `C[C@@H]1CN([C@H](C)CO)C(=O)c2cccc(NC(=O)c3nc4ccccc4s3)c2O[C@@H]1CN(C)C`: the inhibition is 6.43% (inactive).
Under `CCn1c(SCC(=O)Nc2cc(Cl)ccc2OC)nnc1-c1ccc(Br)cc1` stands 25% (inactive); under `CC1(C)Cc2c(sc3ncn4nc(COc5ccc(Cl)cc5)nc4c23)C(C)(C)N1`, 142% (active); under `CC(C)NC(=O)N(C)C[C@H]1Oc2ccc(NS(C)(=O)=O)cc2CC(=O)N([C@@H](C)CO)C[C@@H]1C`, -17.4% (inactive).
Consider `Cc1ccc(S(=O)(=O)N(C)C[C@@H]2Oc3ccc(NC(=O)Cc4ccccc4)cc3CC(=O)N([C@H](C)CO)C[C@H]2C)cc1`, for which the inhibition is 53.4% (inactive).
Under `C[C@@H]1CN([C@H](C)CO)C(=O)Cc2cc(NC(=O)c3ccncc3)ccc2O[C@H]1CN(C)Cc1ccc(-c2ccccc2)cc1` stands 111% (active).
Under `C[C@H]1CN([C@@H](C)CO)C(=O)Cc2cc(NC(=O)Nc3ccc4c(c3)OCO4)ccc2O[C@H]1CN(C)CC1CC1` stands 11.8% (inactive); under `CC(C)c1ccc(OCC(O)Cn2cnc3ccccc32)cc1` (centres undefined), 52% (inactive).
Under `O=C1NC(Cc2c[nH]c3ccccc23)C(=O)N2CCCC12` (centres undefined) stands 14.5% (inactive); under `CNC[C@H]1Oc2c(NC(=O)C3CC3)cccc2C(=O)N([C@@H](C)CO)C[C@@H]1C`, 15.2% (inactive).
Turning to `COc1ccc(CN(C)C[C@H]2Oc3c(NC(=O)C4CCCCC4)cccc3C(=O)N([C@@H](C)CO)C[C@@H]2C)cc1`, the inhibition was 15.7% (inactive).
As for `C[C@@H]1CN([C@H](C)CO)C(=O)c2cccc(NC(=O)Nc3ccc(F)cc3)c2O[C@@H]1CN(C)Cc1ccc(C(F)(F)F)cc1`, the inhibition is 35.7% (inactive).
With `COc1cc(/C=C/C(=O)O[C@@H]2O[C@H](CO[C@@H]3O[C@H](CO)[C@@H](O)[C@H](O)[C@H]3O)[C@@H](O)[C@H](O)[C@H]2OC(=O)/C=C/c2cc(OC)c(O)c(OC)c2)cc(OC)c1O`, the inhibition was 14.7% (inactive).
Regarding `Cc1ccc(S(=O)(=O)N(C)C[C@H]2Oc3ccc(NC(=O)C4CC4)cc3C(=O)N([C@H](C)CO)C[C@H]2C)cc1`, the inhibition was 32.5% (inactive).
Under `C[C@@H]1CN([C@@H](C)CO)C(=O)c2cc(NS(=O)(=O)c3ccccc3)ccc2O[C@@H]1CN(C)Cc1ccc(C(=O)Nc2ccccc2N)cc1` stands 110% (active).
With `CN1CCN(C(=O)CCc2nc(-c3ccc(Cl)cc3)no2)CC1`, the inhibition was -5.54% (inactive).
Consider `C[C@H]1CN([C@@H](C)CO)C(=O)c2cc(NC(=O)Cn3cnnn3)ccc2O[C@@H]1CN(C)S(=O)(=O)c1cccs1`, for which the inhibition was -7.03% (inactive).
Under `CCc1cc(C(=O)OC)c(NC(=O)CC2Sc3ccc(C(F)(F)F)cc3NC2=O)s1` (centres undefined) stands 43.5% (inactive).
Under `C[C@@H]1CN([C@H](C)CO)C(=O)Cc2cc(NC(=O)Nc3ccc(F)cc3)ccc2O[C@@H]1CN(C)Cc1ccc2c(c1)OCO2` stands 31% (inactive); under `O=C(CSc1nnc(-c2ccccc2Cl)n1-c1ccccc1)Nc1ccc([N+](=O)[O-])cc1`, 18.6% (inactive).
Under `COc1ccc(NC(=O)Nc2ccc3c(c2)CC(=O)N([C@H](C)CO)C[C@H](C)[C@H](CN(C)S(=O)(=O)c2ccccc2)O3)cc1` stands 57.6% (inactive); under `C[C@H](CO)N1C[C@H](C)[C@H](CN(C)C(=O)Nc2ccccc2)Oc2c(NC(=O)Nc3ccc(C(F)(F)F)cc3)cccc2C1=O`, 96.2% (active); under `O=C(NCc1ccco1)c1ccc2c(c1)C(=O)N(Cc1cccnc1)C2=O`, 20% (inactive).
For `CC(C)NC(=O)N(C)C[C@H]1Oc2c(NC(=O)C3CCCCC3)cccc2C(=O)N([C@@H](C)CO)C[C@H]1C`, the inhibition was -7.34% (inactive).
With `Cc1ccc(C(=O)NC(NCc2ccco2)(C(F)(F)F)C(F)(F)F)cc1`, the inhibition was 39.2% (inactive).
Under `C[C@@H]1CCCCO[C@H](CN(C)Cc2ccccc2)[C@@H](C)CN([C@H](C)CO)C(=O)c2cc(NS(=O)(=O)c3ccc(Cl)cc3)ccc2O1` stands 40.5% (inactive).
Under `CCn1c(=O)c2c(n3c(SCC(N)=O)nnc13)-c1ccccc1CC21CCCCC1` stands 98.7% (active); under `C[C@@H]1CN([C@@H](C)CO)C(=O)c2cccc(NC(=O)CCCCCC(=O)Nc3ccccc3N)c2O[C@H]1CN(C)C(=O)Nc1cccc2ccccc12`, 10.8% (inactive).
Consider `C[C@H](CO)N1C[C@H](C)[C@@H](CN(C)C(=O)Nc2ccccc2)Oc2c(NC(=O)CCCCCC(=O)Nc3ccccc3N)cccc2C1=O`, for which the inhibition is 21.7% (inactive).
Turning to `Cc1ccc(NC(N)=O)cc1`, the inhibition is 0.872% (inactive).
Regarding `Cc1ccc([N+](=O)[O-])cc1N(CC(=O)Nc1ccc(Cl)c(C(F)(F)F)c1)S(C)(=O)=O`, the inhibition was 67.2% (inactive).
Under `CC(C)=CC1C(C(=O)O)C1(C)C` (centres undefined) stands -10.7% (inactive); under `COc1ccc(CN(C)C[C@@H]2Oc3ccc(NC(=O)c4ccncc4)cc3CC(=O)N([C@H](C)CO)C[C@H]2C)cc1`, 13.5% (inactive); under `O=C(Oc1ccccc1)c1cccc(COC(=O)c2cc3ccccc3oc2=O)c1`, 5.03% (inactive).
Under `COc1ccc(S(=O)(=O)Nc2ccc3c(c2)CC(=O)N([C@@H](C)CO)C[C@@H](C)[C@@H](CN(C)Cc2ccc(C(=O)Nc4ccccc4N)cc2)O3)cc1` stands 100% (active).
As for `CC(C)(C)c1ccc(OCC(=O)Nc2cccc(NC(=O)c3ccccc3)c2)cc1`, the inhibition was 25.3% (inactive).
Take `COc1ccc(S(=O)(=O)Nc2ccc3c(c2)C(=O)N([C@H](C)CO)C[C@H](C)[C@@H](CN(C)Cc2ccc(-c4ccccc4)cc2)O3)cc1`: the inhibition was 39.1% (inactive).
Under `O=c1n(Cc2ccccc2)c2ccccc2n1Cc1ccccc1` stands 23% (inactive).
In the case of `Cc1ccc(S(=O)(=O)Nc2cccc3c2O[C@@H](CN(C)S(=O)(=O)c2ccc(C)cc2)[C@H](C)CN([C@@H](C)CO)C3=O)cc1`, the inhibition was 4.36% (inactive).
As to `COc1c(C)c2c(c(O)c1C/C=C(\C)CCC(=O)O)C(=O)OC2`, the inhibition is 139% (active).
For the molecule `C[C@@H]1CN([C@H](C)CO)C(=O)c2cc(NC(=O)Nc3ccccc3)ccc2O[C@H]1CN(C)Cc1ccc(Cl)c(Cl)c1`, the inhibition was -8.23% (inactive).
For the molecule `COc1ccc(CCCOC(Cn2ccnc2)c2ccc(OC)cc2)cc1` (centres undefined), the inhibition is 114% (active).
Under `C[C@H]1CN([C@@H](C)CO)C(=O)c2cc(NS(=O)(=O)c3ccccc3)ccc2O[C@@H]1CN(C)C(=O)NC1CCCCC1` stands 13.9% (inactive); under `C[C@@H]1CN([C@H](C)CO)C(=O)c2cc(NS(=O)(=O)c3cn(C)cn3)ccc2O[C@@H]1CN(C)Cc1ccc(C(=O)Nc2ccccc2N)cc1`, 20.1% (inactive); under `C[C@H]1CN([C@@H](C)CO)C(=O)Cc2cc(NC(=O)C3CC3)ccc2O[C@H]1CN(C)S(=O)(=O)c1ccc(Cl)cc1`, 125% (active).
As to `C[C@@H]1CN([C@@H](C)CO)C(=O)c2cc(NC(=O)Cc3ccccc3)ccc2O[C@H]1CN(C)Cc1ccc(Cl)c(Cl)c1`, the inhibition is 54.8% (inactive).
For the molecule `C[C@@H]1CN([C@H](C)CO)C(=O)Cc2cc(NC(=O)CCN3CCOCC3)ccc2O[C@H]1CN(C)C`, the inhibition is 13.7% (inactive).
Under `CC(C)(C)c1ccc(OCC(=O)NCc2ccccn2)c(Br)c1` stands 43.9% (inactive).

The record behind these values is PubChem BioAssay AID2330 (Broad Institute, 2010).
